Bioassay records deposited in PubChem BioAssay by National Center for Advancing Translational Sciences (NCATS).
An excerpt weighted towards active compounds, which were near 12% of everything screened.
HP1b binding inh: blocks HP1-beta chromodomain binding to methylated histone tails; Potency, µM (top dose mostly 114 µM), actives largely listed as inhibitors; AID 540317; P83916; 0.56% of 390,000 active; AlphaScreen HP1-beta / biotin-H3K9me3 peptide binding; also: nearly all actives have a fitted effect of over 70% in size
Target sequence (P83916 whole entry, looked up): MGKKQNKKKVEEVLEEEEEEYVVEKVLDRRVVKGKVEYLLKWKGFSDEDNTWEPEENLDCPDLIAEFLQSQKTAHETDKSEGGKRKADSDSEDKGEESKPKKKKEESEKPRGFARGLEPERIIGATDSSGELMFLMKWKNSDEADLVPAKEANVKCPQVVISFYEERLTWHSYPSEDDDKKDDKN
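HP1-beta protein (50 nM final) preincubated 30 min at room temperature with biotinylated H3(1-18)K9me3 peptide (50 nM) in PBS pH 7.4, 0.01% Tween-20, then compound added for 30 min. AlphaScreen streptavidin donor/nickel chelate acceptor beads (10 ug/mL final), 30 min dark, luminescence read.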
G9a block: blocks human histone lysine methyltransferase G9a | Q96KQ7 | G9a H3K9 monomethylation, AlphaScreen, 2 h | Potency, µM (series often up to 102 µM), usual class: inhibitors | 8.8% of 350,000 active; also: nearly all actives have a fitted effect of over 75% in size
Target sequence (Q96KQ7 913-1193 limits assumed): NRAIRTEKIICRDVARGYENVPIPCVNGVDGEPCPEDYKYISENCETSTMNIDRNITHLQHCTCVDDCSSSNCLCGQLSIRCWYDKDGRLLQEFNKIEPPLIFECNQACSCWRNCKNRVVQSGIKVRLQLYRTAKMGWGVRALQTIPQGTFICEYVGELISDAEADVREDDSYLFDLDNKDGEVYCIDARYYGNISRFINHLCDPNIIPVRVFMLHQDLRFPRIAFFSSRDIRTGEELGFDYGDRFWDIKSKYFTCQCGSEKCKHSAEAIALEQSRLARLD
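AlphaScreen detection with an anti-monomethyl H3K9 antibody quantified product after a 2 h room-temperature reaction containing 500 nM biotinylated H3K9 peptide, 20 µM SAM and 20 nM enzyme, which had been preincubated 15 min with compound.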
PI5P4K alpha inh: PI5P4K alpha (human) kinase inhibition. 1.2% of 330,000 active. max response, %. PI5P4Kalpha enzyme, ADP-Glo luminescence, 60 min; stronger effect = lower value. P48426; active = max response of -50% or lower; inconclusive = between -30% and -50%; inactive = -30% or higher; also: value at the top dose of about 77 µM
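PI5P4Kalpha ADP-Glo assay; 5 microM ATP final; 60 min RT reaction; HEPES pH 7.4/EGTA/CHAPS, 5% DMSO; controls lacking substrate or enzyme; luminescent end-point.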
PLK1 PBD inh: blocks phosphopeptide binding to human PLK1 polo-box domain; Plk1 PBD binding of FITC phosphopeptide, fluorescence polarization; Potency, µM, actives largely listed as inhibitors; 2.8% of 360,000 active; P53350; also: series mostly up to about 57 µM; nearly all actives have a fitted effect of over 65% in size
JMJD2A Tudor: inhibitors of human JMJD2A Tudor domain; AlphaScreen JMJD2A-Tudor / H3K4me3 peptide binding; O75164; 4.4% of 390,000 active; Potency, µM (top dose mostly 114 µM), hits mostly inhibitors; also: nearly all actives have a fitted effect of over 50% in size
BAZ2B block: inhibitors of human BAZ2B bromodomain; Potency, µM (highest dose often 114 µM), actives largely listed as inhibitors; 4.4% of 360,000 active; AlphaScreen BAZ2B-H3K14Ac peptide displacement; also: nearly all actives have a fitted effect of over 60% in size
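AlphaScreen displacement of biotin-H3(5-23)K14Ac peptide (50 nM final) from BAZ2B (50 nM final) in PBS pH 7.4, 0.01% Tween-20; complex preformed 30 min RT, then compounds (top 110 uM) 30 min RT, beads 20 min dark.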
Numbers stand for hits; ! = not confirmed by another sample; [ ] = another dose, or the depositor's remark. Unless noted, calls follow the shape of the dose curve; as a rule, active = well fitted curve in the direction sought with a large enough effect; inconclusive = small, poorly fitted or top-dose-only effect, or another doubt; inactive = no such curve, though single readings can be large; an effect the other way counts as inactive or inconclusive.

Screening Cc1ccc(-n2[nH]c3c4c(ccc3c2=O)C(=O)c2ccccc2C4=O)cc1 returned HP1b binding inh inactive, G9a block 2.82µM, PI5P4K alpha inh inactive, PLK1 PBD inh inactive, JMJD2A Tudor inactive and BAZ2B block inactive.
Screening COc1ccc(C(C(=O)NC2CCCC2)N(Cc2cccnc2)C(=O)c2snc(C(N)=O)c2N)cc1 (stereo not drawn) returned HP1b binding inh inactive, G9a block inactive, PI5P4K alpha inh inactive, PLK1 PBD inh inactive, JMJD2A Tudor inactive and BAZ2B block inactive.
`N/C(=N\OC(=O)c1ccccc1Cl)c1ccccn1` gave HP1b binding inh inactive, G9a block 71µM, PLK1 PBD inh inactive, JMJD2A Tudor inactive and BAZ2B block inactive.
For CCc1nnc(NC(=O)CSCc2cc(=O)c3ccc(C)cc3[nH]2)s1 the results were HP1b binding inh inactive, G9a block inactive, JMJD2A Tudor inactive and BAZ2B block inactive.
For CCC(=O)N(Cc1cc(=O)[nH]c2ccccc12)C1CCCCC1 the results were HP1b binding inh inactive, G9a block inactive, PI5P4K alpha inh inactive, PLK1 PBD inh 23.8µM, JMJD2A Tudor inconclusive and BAZ2B block inactive.
Screening CCCNC(=O)CC(NS(=O)(=O)c1ccc(Cl)cc1)c1ccco1 (stereo not drawn) returned HP1b binding inh inactive, G9a block inactive, PI5P4K alpha inh inactive, PLK1 PBD inh inactive, JMJD2A Tudor inactive and BAZ2B block inactive.
Cn1c(=O)n(C)c2cc(N3CCOCC3)c(NC(=O)c3ccc(Cl)cc3)cc21 was read as HP1b binding inh inactive, G9a block inactive, JMJD2A Tudor inactive and BAZ2B block inactive.
`O=C(O)c1cccc(NC2=Nc3cccc4cccc2c34)c1` gave HP1b binding inh inactive, G9a block inconclusive, PI5P4K alpha inh inactive, PLK1 PBD inh inactive, JMJD2A Tudor inactive and BAZ2B block inactive.
Cc1ccc2nc(Cl)c3cc(C(=O)N4CCCC(C)C4)sc3c2c1 (stereo not drawn) was read as HP1b binding inh inactive, G9a block inactive, JMJD2A Tudor inactive and BAZ2B block inactive.
CCOC(=O)c1c(NC(C)=O)sc2c(O)c(CN3CCN(CC)CC3)ccc12 was read as HP1b binding inh inactive, G9a block 25µM, PLK1 PBD inh inactive, JMJD2A Tudor inconclusive and BAZ2B block inconclusive.
Screening CCOc1ccc2noc3c2c1C(=O)c1ccccc1-3 returned HP1b binding inh inactive, G9a block inconclusive, PI5P4K alpha inh inactive, PLK1 PBD inh inactive, JMJD2A Tudor inactive and BAZ2B block inactive.
Cc1sc2nc(CSCC(=O)Nc3ccc(Cl)cc3F)[nH]c(=O)c2c1C was read as HP1b binding inh inactive, G9a block inactive, PI5P4K alpha inh inactive, PLK1 PBD inh inactive, JMJD2A Tudor inactive and BAZ2B block inactive.
O=C(O)CCn1nnc(-c2ccccc2)n1 was read as HP1b binding inh inactive, G9a block inactive, PI5P4K alpha inh inactive, PLK1 PBD inh 21µM, JMJD2A Tudor inactive[11.4 µM] and BAZ2B block inactive.
Screening CCOC(=O)c1c(NC(=O)c2c(-c3ccccc3)noc2C)sc(C)c1-c1ccccc1 returned HP1b binding inh inactive, G9a block inactive, PI5P4K alpha inh inactive, PLK1 PBD inh inactive, JMJD2A Tudor inactive and BAZ2B block inactive.
Screening N#CC1=C(S)N(c2ccc(F)cc2)C(c2cccs2)NC1=O (stereo not drawn) returned HP1b binding inh inactive, G9a block 16µM, PI5P4K alpha inh inactive, PLK1 PBD inh inactive, JMJD2A Tudor inactive and BAZ2B block inactive.
CCC1=NN2C(=N)/C(=C/c3ccc(OS(=O)(=O)c4ccccc4)c(OC)c3)C(=O)N=C2S1 was read as HP1b binding inh inactive, G9a block inactive, PI5P4K alpha inh inactive, PLK1 PBD inh 19µM, JMJD2A Tudor inactive and BAZ2B block inactive.
Cc1ccccc1NC(=O)CN1C(=S)NC(C)(C)CC1C (stereo not drawn) was read as HP1b binding inh inactive, G9a block 18µM, PI5P4K alpha inh inactive, PLK1 PBD inh inactive, JMJD2A Tudor inactive and BAZ2B block inactive.
`CCOCCCN(C(=O)c1snc(C(N)=O)c1N)C(C(=O)NC1CCCC1)c1ccc(F)cc1` (stereo not drawn) gave HP1b binding inh inactive, G9a block inactive, PI5P4K alpha inh inactive, PLK1 PBD inh inactive, JMJD2A Tudor inactive and BAZ2B block inactive.
`Cc1cc(Br)ccc1NC(=S)Nc1cccc([N+](=O)[O-])c1` gave HP1b binding inh inactive, G9a block 45µM, PI5P4K alpha inh inactive, PLK1 PBD inh inactive, JMJD2A Tudor inactive and BAZ2B block inactive.
`COc1ccc(N2CCN(C(=O)C3CCCN(c4ncnc5c4nc4n5CCCCC4)C3)CC2)cc1` (stereo not drawn) gave HP1b binding inh inactive, PI5P4K alpha inh inactive, PLK1 PBD inh inactive, JMJD2A Tudor inconclusive and BAZ2B block 28.2µM.
`O=S(=O)(Nc1ccc(N=Nc2ccccc2)cc1)c1ccccc1` gave HP1b binding inh 45µM, G9a block 32µM, PI5P4K alpha inh inactive, PLK1 PBD inh inactive, JMJD2A Tudor 35µM and BAZ2B block 35µM.
`Cc1ccc(C(=O)Nc2ccccc2)cc1S(=O)(=O)N1CCN(C)CC1` gave HP1b binding inh inactive, G9a block inactive, PI5P4K alpha inh inactive, PLK1 PBD inh inactive, JMJD2A Tudor inactive and BAZ2B block inactive.
For COc1ccc(/C=N/n2c(COc3ccccc3)n[nH]c2=S)cc1OC the results were HP1b binding inh inconclusive, G9a block 1.3µM, PI5P4K alpha inh inactive, PLK1 PBD inh 19µM, JMJD2A Tudor 14µM and BAZ2B block inactive.
Screening CCCCN1C(=O)C(=O)N(CC(=O)N2CCc3ccccc32)C1=O returned HP1b binding inh inactive, G9a block inactive[2.33 µM], PI5P4K alpha inh inactive, PLK1 PBD inh inactive, JMJD2A Tudor inactive and BAZ2B block inactive.
COc1ccc2c(c1)CC(C(=O)NCCN1CCN(c3cccc(C)c3C)CC1)CO2 (stereo not drawn) was read as HP1b binding inh inactive, G9a block inactive, JMJD2A Tudor inactive and BAZ2B block inactive.
`CN(C)CCCN(C(=O)COc1ccccc1)c1nc2c(F)cccc2s1` gave HP1b binding inh inactive, G9a block inactive, PI5P4K alpha inh inactive, PLK1 PBD inh inactive, JMJD2A Tudor inactive[11.4 µM] and BAZ2B block inactive.
`COc1ccc([C@H]2CC(=O)C[C@@H](CCn3cc(-c4ccncc4)nn3)O2)cc1` gave PI5P4K alpha inh inactive and PLK1 PBD inh inactive.
COc1ccc(NC(=O)c2cn(-c3ccccc3)nc2-c2ccncc2)cc1 was read as HP1b binding inh inactive, G9a block inactive, PI5P4K alpha inh inactive, PLK1 PBD inh inactive, JMJD2A Tudor inactive and BAZ2B block inactive.
Cc1cc(C(=O)N/N=C/c2cc(Br)c(Br)o2)n[nH]1 was read as HP1b binding inh inactive, G9a block 10µM, PI5P4K alpha inh inactive, PLK1 PBD inh inactive, JMJD2A Tudor inconclusive and BAZ2B block inactive.
`C/C(CCCO)=N/Nc1ccc([N+](=O)[O-])cc1[N+](=O)[O-]` gave HP1b binding inh inactive, G9a block inactive, PI5P4K alpha inh inactive, PLK1 PBD inh inactive, JMJD2A Tudor inactive and BAZ2B block inconclusive.
